According to PubChem BioAssay (NCATS):
Results filed as inconclusive are left out. Activity calls are given as the source filed them. Unless noted, calls follow the shape of the dose curve; as a rule, active = well fitted curve in the direction sought with a large enough effect; inconclusive = small, poorly fitted or top-dose-only effect, or another doubt; inactive = no such curve, though single readings can be large; an effect the other way counts as inactive or inconclusive.

Assays:
[1] = P-glycoprotein substrates identified in KB-8-5-11 adenocarcinoma cell line, qHTS therapeutic library screen (AID 1346987); also: nearly all actives have a fitted effect of over 65% in size
Method in brief: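 Human cervical adenocarcinoma KB-8-5-11 cells, selected in colchicine to over-express P-gp and assayed without it, were exposed for 72 h to titrated compounds. An ATP-based luminescent viability signal gave AC50.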

[2] = NS1 protein of Zika virus - qHTS assay to identify small molecule inhibitors in human HEK 293 cells (AID 1347053);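 also: series mostly up to about 46 µM; plate controls were infected untreated cells for no effect and uninfected cells for full effect; nearly all actives have a fitted effect of over 55% in size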
Method in brief: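 Readout was TR-FRET using paired anti-NS1 antibodies after 24 h infection of HEK 293 cells with ZIKV MR766 (MOI = 0.5). Compound preceded virus by 1 h; reduced signal reflects lower NS1 expression.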

[3] = qHTS of pediatric cancer cell lines to identify multiple opportunities for drug repurposing: Primary screen for DAOY cells (AID 1347090);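 also: series mostly up to about 46 µM; plate controls were DMSO for no effect and bortezomib for full effect; nearly all actives have a fitted effect of over 55% in size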
Method in brief: (§1)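 Cell viability, CellTiter-Glo luminescence; 500-1,000 cells/well, 8- or 11-point titration, 48 h compound exposure at 37 degrees C, 5% CO2. Controls: DMSO neutral, bortezomib 2.3 µM final as positive.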

[4] = qHTS of pediatric cancer cell lines to identify multiple opportunities for drug repurposing: Primary screen for SJ-GBM2 cells (AID 1347091); also: potency is read from the fitted curve at half-maximal effect;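 as to activity change, negative = cytotoxic: plate controls were DMSO neutral control for no effect and bortezomib for full effect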
Method in brief: as §1

[5] = qHTS of pediatric cancer cell lines to identify multiple opportunities for drug repurposing: Primary screen for A673 cells (AID 1347092); also: nearly all actives have a fitted effect of over 45% in size; also: potency is read from the fitted curve at half-maximal effect
Method in brief: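 48 h compound exposure, A673, 500-1,000 cells/well, 37 degrees C/5% CO2. MIPE: 11-point, 0.78 nM-46 µM; NPC: 8-point, 0.59 nM-46 µM (final). Readout CellTiter-Glo luminescence after 15 min RT.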

[6] = qHTS of pediatric cancer cell lines to identify multiple opportunities for drug repurposing: Primary screen for SK-N-MC cells (AID 1347093); also: potency is read from the fitted curve at half-maximal effect;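 as to activity change, negative = cytotoxic: series mostly up to about 46 µM; plate controls were DMSO neutral control for no effect and bortezomib for full effect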
Method in brief: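 Metabolically active cells were quantified by ATP-dependent luminescence (CellTiter-Glo, 15 min at room temperature) following 48 h treatment. Cells had been plated at 500-1,000 per well and settled for 5 h beforehand.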

[7] = qHTS of pediatric cancer cell lines to identify multiple opportunities for drug repurposing: Primary screen for TC32 cells (AID 1347089); also: % is scaled to controls: 0 for no effect and ±100 for the full control effect; nearly all actives have a fitted effect of over 60% in size
Method in brief: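 In the primary qHTS, MIPE compounds were tested at 11 concentrations (0.78 nM to 46 µM) and NPC compounds at 8 (0.59 nM to 46 µM) on TC32 cells for 48 h. CellTiter-Glo luminescence gave viability.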

[8] = Natriuretic polypeptide receptor (hNpr1) antagonism - Pilot counterscreen GloSensor control cell line (AID 1347045; calls by dose curve; also: series mostly up to about 38 µM; % is scaled to controls: 0 for no effect and ±100 for the full control effect)
Method in brief: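 The SNP-driven cGMP luminescence signal (50 uM, 20 min, room temperature) was measured in GloSensor HEK293 control cells. Compounds were tested as a LOPAC titration series and preincubated for 30-50 min.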

[9] = biological target: Atrial natriuretic peptide receptor 1 (Homo sapiens) (UniProt P16066); assay: Natriuretic polypeptide receptor (hNpr1) antagonism - Pilot screen (AID 1347049; calls by dose curve;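 also: HEK293 cells with hNpr1 and GloSensor cGMP luciferase stimulated by 0.1 nM hNppA; agonist-evoked cGMP luminescence read 20 min after hNppA addition; series mostly up to about 58 µM; % is scaled to controls: 0 for no effect and ±100 for the full control effect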)
Atrial natriuretic peptide receptor 1 (Homo sapiens), sequence (P16066 whole entry, looked up): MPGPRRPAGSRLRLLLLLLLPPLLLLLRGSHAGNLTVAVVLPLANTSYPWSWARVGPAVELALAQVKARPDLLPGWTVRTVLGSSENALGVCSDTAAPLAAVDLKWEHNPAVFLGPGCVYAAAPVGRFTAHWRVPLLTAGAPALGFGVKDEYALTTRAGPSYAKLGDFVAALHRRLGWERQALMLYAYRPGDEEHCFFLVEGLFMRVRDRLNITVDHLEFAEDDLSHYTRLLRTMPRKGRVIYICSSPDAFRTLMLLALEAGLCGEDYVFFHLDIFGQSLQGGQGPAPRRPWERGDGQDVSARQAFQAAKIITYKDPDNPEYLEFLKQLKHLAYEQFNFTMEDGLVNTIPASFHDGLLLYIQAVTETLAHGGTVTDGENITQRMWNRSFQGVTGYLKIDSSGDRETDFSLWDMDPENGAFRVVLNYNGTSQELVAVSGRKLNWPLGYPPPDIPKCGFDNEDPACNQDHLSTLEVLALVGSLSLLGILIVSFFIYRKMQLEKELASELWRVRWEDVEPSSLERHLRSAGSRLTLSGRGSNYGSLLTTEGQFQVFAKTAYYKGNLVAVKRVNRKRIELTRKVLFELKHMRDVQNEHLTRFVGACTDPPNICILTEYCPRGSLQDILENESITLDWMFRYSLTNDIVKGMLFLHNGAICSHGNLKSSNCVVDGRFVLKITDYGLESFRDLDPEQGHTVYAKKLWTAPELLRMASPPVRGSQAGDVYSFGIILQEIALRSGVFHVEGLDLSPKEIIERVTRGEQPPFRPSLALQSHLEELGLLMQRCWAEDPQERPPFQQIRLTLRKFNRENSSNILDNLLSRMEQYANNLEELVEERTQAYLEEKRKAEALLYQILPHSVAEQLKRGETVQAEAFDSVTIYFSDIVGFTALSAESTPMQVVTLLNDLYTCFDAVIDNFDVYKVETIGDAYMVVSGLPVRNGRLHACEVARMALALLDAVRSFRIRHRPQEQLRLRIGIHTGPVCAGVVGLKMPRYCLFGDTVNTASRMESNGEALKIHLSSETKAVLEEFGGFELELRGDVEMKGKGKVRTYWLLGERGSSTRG
Method in brief: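 Receptor antagonism read as cGMP-dependent luminescence in hNpr1/pGS-40F HEK293 cells: pre-read after 30 min compound exposure, post-read 20 min after hNppA agonist at 0.1 nM final, all at room temperature, protected from light; A-71915 titration as control.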

[10] = biological target: T1, Tyrosine-protein phosphatase non-receptor type substrate 1 (Homo sapiens) + Leukocyte surface antigen CD47 (Homo sapiens) (UniProt P78324+Q08722); assay: CD47-SIRPalpha protein protein interaction - LANCE assay qHTS validation (AID 1347057; active = well fitted curve in the direction sought with a large enough effect in the signal ratio, with a control signal flat, not every such curve was filed as active; the % refers to the signal ratio; also: series mostly up to about 38 µM; 0% is about no effect)
T1 sequence (P78324 whole entry, looked up, the tested form may be a part): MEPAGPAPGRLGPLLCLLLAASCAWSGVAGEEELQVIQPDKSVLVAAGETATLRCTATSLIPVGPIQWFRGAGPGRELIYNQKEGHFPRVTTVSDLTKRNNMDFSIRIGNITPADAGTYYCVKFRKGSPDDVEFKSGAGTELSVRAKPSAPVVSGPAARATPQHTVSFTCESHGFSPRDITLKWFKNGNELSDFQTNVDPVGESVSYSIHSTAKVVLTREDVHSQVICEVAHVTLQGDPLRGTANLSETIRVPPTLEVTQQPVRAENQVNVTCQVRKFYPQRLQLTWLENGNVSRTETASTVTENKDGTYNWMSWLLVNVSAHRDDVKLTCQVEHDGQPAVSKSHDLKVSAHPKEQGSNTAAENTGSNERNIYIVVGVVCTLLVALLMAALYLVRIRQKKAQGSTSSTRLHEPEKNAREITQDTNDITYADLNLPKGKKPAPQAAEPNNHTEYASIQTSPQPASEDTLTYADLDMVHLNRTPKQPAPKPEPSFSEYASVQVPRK
T1 sequence (Q08722 whole entry, looked up, the tested form may be a part): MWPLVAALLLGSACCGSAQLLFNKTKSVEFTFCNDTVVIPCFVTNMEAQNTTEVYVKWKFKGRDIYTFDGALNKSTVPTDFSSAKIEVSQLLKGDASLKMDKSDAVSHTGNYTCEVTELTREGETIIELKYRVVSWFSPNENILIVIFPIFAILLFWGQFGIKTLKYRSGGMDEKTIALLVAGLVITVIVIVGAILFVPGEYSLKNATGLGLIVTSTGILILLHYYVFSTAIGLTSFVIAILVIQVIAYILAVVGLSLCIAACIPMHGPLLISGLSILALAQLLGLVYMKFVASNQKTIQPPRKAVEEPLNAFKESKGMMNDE
Method in brief: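 Inhibition of soluble CD47/SIRPalpha ectodomain association by titrated compounds, measured as 665/615 nm time-resolved FRET ratio after sequential 30 min room-temperature incubations.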

[11] = biological target: T1, Tyrosine-protein phosphatase non-receptor type substrate 1 (Homo sapiens) + Leukocyte surface antigen CD47 (Homo sapiens); assay: CD47-SIRPalpha protein protein interaction - Alpha assay qHTS validation (AID 1347059);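 also: bead proximity luminescence from CD47 binding SIRPalpha after compound preincubation with SIRPalpha; % is scaled to controls: 0 for no effect and ±100 for the full control effect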
Method in brief: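 AlphaScreen signal between CD47-His (12.5 nM) and biotin-SIRPalpha (25 nM) soluble extracellular domains, bead-captured via Ni-NTA and streptavidin. Compounds, in 7-point titrations, met SIRPalpha 30 min before CD47; PBS pH 7.4 with 0.05% IGEPAL.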

[12] = biological target: Parathyroid hormone/parathyroid hormone-related peptide receptor (Homo sapiens) (UniProt Q03431); assay: qHTS for PTHR1 Agonists: Optimization Screen against the NCGC LOPAC library (AID 1347079);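 also: GloSensor cAMP luminescence in HEK-293 GP2 cells expressing human PTHR1 with IBMX; 0% is about no effect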
Parathyroid hormone/parathyroid hormone-related peptide receptor (Homo sapiens), sequence (Q03431 whole entry, looked up): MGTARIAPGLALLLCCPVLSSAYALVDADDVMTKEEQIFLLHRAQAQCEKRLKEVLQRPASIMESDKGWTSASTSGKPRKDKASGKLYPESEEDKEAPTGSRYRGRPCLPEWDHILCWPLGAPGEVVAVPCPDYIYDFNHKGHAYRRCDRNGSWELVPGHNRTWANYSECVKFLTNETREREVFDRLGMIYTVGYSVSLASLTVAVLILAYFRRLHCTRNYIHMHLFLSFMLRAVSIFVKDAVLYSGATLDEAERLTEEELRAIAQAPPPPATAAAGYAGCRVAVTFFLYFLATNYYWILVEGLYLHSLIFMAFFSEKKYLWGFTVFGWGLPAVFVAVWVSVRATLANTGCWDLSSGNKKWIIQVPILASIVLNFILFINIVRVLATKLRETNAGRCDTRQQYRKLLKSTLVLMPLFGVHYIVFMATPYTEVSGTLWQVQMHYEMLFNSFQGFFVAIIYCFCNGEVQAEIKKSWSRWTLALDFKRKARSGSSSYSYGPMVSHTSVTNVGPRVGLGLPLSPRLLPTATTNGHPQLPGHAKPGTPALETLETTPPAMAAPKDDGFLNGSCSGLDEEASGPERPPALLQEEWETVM
Method in brief: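 Signal increase flags agonism. GP2 cells, derived from HEK-293, express human PTHR1 and a GloSensor cAMP construct.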

[13] = biological target: Atrial natriuretic peptide receptor 2 (Homo sapiens) (UniProt P20594); assay: Natriuretic polypeptide receptor (hNpr2) antagonism - Pilot subtype selectivity assay (AID 1347050; calls by dose curve; also: % is scaled to controls: 0 for no effect and ±100 for the full control effect)
Atrial natriuretic peptide receptor 2 (Homo sapiens), sequence (P20594 whole entry, looked up): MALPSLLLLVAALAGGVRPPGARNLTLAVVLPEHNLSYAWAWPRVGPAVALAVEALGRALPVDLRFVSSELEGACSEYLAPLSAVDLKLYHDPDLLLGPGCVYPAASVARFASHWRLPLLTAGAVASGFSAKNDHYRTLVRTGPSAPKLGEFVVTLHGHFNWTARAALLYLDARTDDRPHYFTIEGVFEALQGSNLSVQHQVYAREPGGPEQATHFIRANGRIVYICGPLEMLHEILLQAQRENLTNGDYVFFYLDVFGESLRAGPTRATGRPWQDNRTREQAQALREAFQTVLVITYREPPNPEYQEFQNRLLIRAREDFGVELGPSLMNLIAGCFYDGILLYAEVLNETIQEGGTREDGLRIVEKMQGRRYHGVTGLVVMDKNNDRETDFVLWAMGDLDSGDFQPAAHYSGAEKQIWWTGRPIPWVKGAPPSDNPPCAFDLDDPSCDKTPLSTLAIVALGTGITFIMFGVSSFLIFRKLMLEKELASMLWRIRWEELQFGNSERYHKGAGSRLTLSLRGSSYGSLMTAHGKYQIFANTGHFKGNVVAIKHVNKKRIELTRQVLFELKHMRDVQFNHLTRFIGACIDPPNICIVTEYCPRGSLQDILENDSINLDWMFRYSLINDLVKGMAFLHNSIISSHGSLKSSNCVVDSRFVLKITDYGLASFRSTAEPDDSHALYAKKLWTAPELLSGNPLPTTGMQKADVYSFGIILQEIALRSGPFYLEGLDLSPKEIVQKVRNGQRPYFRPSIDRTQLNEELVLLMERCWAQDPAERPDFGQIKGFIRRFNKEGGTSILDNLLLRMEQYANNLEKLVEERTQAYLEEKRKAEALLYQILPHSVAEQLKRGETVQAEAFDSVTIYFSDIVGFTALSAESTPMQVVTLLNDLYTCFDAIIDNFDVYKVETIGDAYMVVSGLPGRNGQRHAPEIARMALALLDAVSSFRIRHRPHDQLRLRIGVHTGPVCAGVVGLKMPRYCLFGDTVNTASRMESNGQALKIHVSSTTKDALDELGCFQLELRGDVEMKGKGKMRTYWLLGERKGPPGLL
Method in brief: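 Antagonist mode: compounds (LOPAC1280, seven 1:5 dilutions) added 30 min before 1 nM hNppC stimulation of hNpr2-HEK293 cGMP-sensor cells; luminescence read before and 20 min after agonist at ambient temperature.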

[14] = biological target: T1, Tyrosine-protein phosphatase non-receptor type substrate 1 (Homo sapiens) + Leukocyte surface antigen CD47 (Homo sapiens); assay: CD47-SIRPalpha protein protein interaction - HTRF assay qHTS validation (AID 1347058; active = well fitted curve in the direction sought with a large enough effect in the signal ratio, not every such curve was filed as active; the % refers to the signal ratio; also: series mostly up to about 38 µM; 0% is about no effect)
Method in brief: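 Soluble extracellular domains (6His-CD47, Avi-tag-biotinylated SIRPalpha) in PBS pH 7.4 with 0.05% IGEPAL CA-630. Compounds were preincubated 30 min at RT with CD47 and anti-His-Eu, then SIRPalpha and SAV-XL665 were added. TR-FRET 665/615 ratio.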

CC(C)(C)C(=O)C(Oc1ccc(Cl)cc1)n1ccnc1 (stereo not given)
inactive: Potency [1] | Potency [2] | Potency [3] | Potency [4] | Potency [5] | Potency [6]

OCC(CO)N[C@H]1C[C@](O)(CO)[C@@H](O)[C@H](O)[C@H]1O
inactive: Potency [1] | Potency [2] | Potency [3] | Potency [4] | Potency [5] | Potency [6]

c1ccc(CN(CC2=NCCN2)c2ccccc2)cc1
inactive: Potency [1] | Potency [2] | Potency [4] | Potency [5] | Potency [6]

O=C(CCCN1CCN(c2ccccn2)CC1)c1ccc(F)cc1
inactive: Potency [1] | Potency [2] | Potency [3]

O=C(O)COc1nn(Cc2ccccc2)c2ccccc12
inactive: Potency [1] | Potency [2] | Potency [7] | Potency [5] | Potency [6]

C[C@@H]1CCN(C(=O)[C@H](CCCN=C(N)N)NS(=O)(=O)c2cccc3c2NC[C@H](C)C3)[C@@H](C(=O)O)C1
inactive: Potency [1] | Potency [2] | Potency [3] | Potency [4] | Potency [5] | Potency [6]

O=C(Oc1ccccc1C(=O)O)c1ccccc1O
inactive: Potency [1] | Potency [2] | Potency [3] | Potency [4] | Potency [5] | Potency [6]

N[C@@H](CSSC[C@H](N)C(=O)O)C(=O)O
inactive: Potency [1] | activity change, negative = inhibition [2] -26.2% [at 0.593 µM] | activity change, negative = cytotoxic [3] 14.8% [at 0.597 µM] | activity change, negative = cytotoxic [4] 12.9% [at 0.597 µM] | activity change, negative = cytotoxic [5] -1.55% [at 0.597 µM] | activity change, negative = cytotoxic [6] -7.24% [at 0.597 µM]

O=C(O)[C@H](O)c1ccccc1
inactive: Potency [1] | Potency [2] | Potency [7] | Potency [4] | Potency [5] | Potency [6]

CCN(CC)C(=O)Nc1ccc(OCC(O)CNC(C)(C)C)c(C(C)=O)c1 (stereo not given)
inactive: Potency [1] | Potency [2] | Potency [3] | Potency [4] | Potency [5] | Potency [6]

CCN(CC)CCSC(=O)C(c1ccccc1)c1ccccc1
inactive: Potency [1] | Potency [2] | Potency [7]
active: Potency [5] 21.1 µM

Cc1ncc(COP(=O)(O)O)c(C=O)c1O
inactive: Potency [1] | Potency [2] | Potency [3] | Potency [4] | Potency [5] | Potency [6]

Oc1ccc(C(O)CNCCCCCCNCC(O)c2ccc(O)c(O)c2)cc1O (stereo not given)
inactive: Potency [1] | Potency [2] | Potency [7] | Potency [6]

Cc1cccc(C)c1NC(=O)CN(CC(=O)O)CC(=O)O
inactive: Potency [1] | Potency [2] | Potency [3] | Potency [5] | Potency [6]

CNCCCC1c2ccccc2C=Cc2ccccc21
inactive: outcome [8] | outcome [9] | Potency [2] | outcome [10] | outcome [11] | Potency [12] | Potency [7]
active: Potency [6] 11.9 µM

N=c1c[n+](N2CCOCC2)[n-]o1
inactive: outcome [8] | outcome [9] | Potency [13] | Potency [2] | outcome [10] | outcome [11] | Potency [12]

CNCC(O)c1ccc(O)c(O)c1 (stereo not given)
inactive: outcome [8] | outcome [9] | Potency [13] | Potency [2] | outcome [10] | outcome [14] | outcome [11] | Potency [12] | Potency [7] | Potency [3] | Potency [4]

CC[C@H]1CN2CCc3cc(OC)c(OC)cc3[C@@H]2C[C@@H]1C[C@H]1NCCc2cc(OC)c(OC)cc21
inactive: outcome [8] | outcome [9] | Potency [13] | Potency [2] | outcome [10] | outcome [14] | outcome [11] | Potency [12]
active: Potency [4] 0.237 µM | Potency [6] 0.211 µM

CC1=C(CC(=O)O)c2cc(F)ccc2/C1=C\c1ccc(S(C)=O)cc1 (stereo not given)
inactive: outcome [9] | Potency [13] | Potency [2] | Potency [12] | Potency [7] | Potency [3] | Potency [4] | Potency [5] | Potency [6]

CC(CN1c2ccccc2Sc2ccccc21)N(C)C (stereo not given)
inactive: outcome [9] | Potency [13] | Potency [2] | outcome [10] | outcome [11] | Potency [12] | Potency [7] | Potency [3] | Potency [4] | Potency [5] | Potency [6]

CC1=C(/C=C/C(C)=C/C=C/C(C)=C/C(=O)O)C(C)(C)CCC1
inactive: outcome [9] | Potency [13] | Potency [2] | outcome [10] | outcome [14] | outcome [11] | Potency [12] | Potency [7] | Potency [3] | Potency [4] | Potency [5]

NC(N)=NCCC[C@H](N)C(=O)O
inactive: outcome [9] | Potency [13] | Potency [2] | Potency [12] | activity change, negative = cytotoxic [5] 0.848% [at 4.84 µM] | activity change, negative = cytotoxic [6] -27.1% [at 4.84 µM]

CN(C)CCOC(C)(c1ccccc1)c1ccccn1 (stereo not given)
inactive: outcome [8] | outcome [9] | Potency [13] | Potency [2] | outcome [10] | outcome [14] | outcome [11] | Potency [12] | Potency [7] | Potency [3] | Potency [5] | Potency [6]

CCN(CC)C(C)CN1c2ccccc2Sc2ccccc21 (stereo not given)
inactive: outcome [8] | outcome [9] | Potency [13] | Potency [2] | outcome [10] | outcome [11] | Potency [12] | Potency [7] | Potency [4] | Potency [5] | Potency [6]
